Source: PubChem
Smad3 FoxH1 inh = blocks human Smad3 binding to FoxH1 peptide; P84022; AID 630; inhibition, % at 25 µM; TR-FRET Smad3/Dy647-FoxH1 peptide binding, europium anti-His; 88,000 compounds, 0.29% hits;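 active = compounds that reduce the energy-transfer binding signal between the protein and its labelled peptide by more than half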;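 note: 0% = Smad3 plus labelled peptide maximal FRET and 100% = peptide-only background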
MT1-MMP txn act = activates MT1-MMP transcription; HT1080 MT1-MMP promoter luciferase reporter, luminescence, overnight; hits give high values; activation factor at 10 µM; 86,000 compounds, 0.16% hits;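 active = activation factor of at least 2 for MT1-MMP transcription at 10 µM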
ERa coact pot = enhances coactivator binding to human estrogen receptor alpha; 86,000 compounds, 1.3% hits; TR-FRET ERalpha-LBD/SRC-Cy5 coactivator binding, 2 h; 100 = basal binding, no effect; coactivator binding (% of control), % at 25.6 µM; in the data active = activity above about 200%;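 note: binding measured in presence of low estradiol as agonist stimulus; 0% = peptide alone without receptor and 100% = receptor with peptide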
Target sequence (P03372 whole entry, looked up, the tested form may be a part): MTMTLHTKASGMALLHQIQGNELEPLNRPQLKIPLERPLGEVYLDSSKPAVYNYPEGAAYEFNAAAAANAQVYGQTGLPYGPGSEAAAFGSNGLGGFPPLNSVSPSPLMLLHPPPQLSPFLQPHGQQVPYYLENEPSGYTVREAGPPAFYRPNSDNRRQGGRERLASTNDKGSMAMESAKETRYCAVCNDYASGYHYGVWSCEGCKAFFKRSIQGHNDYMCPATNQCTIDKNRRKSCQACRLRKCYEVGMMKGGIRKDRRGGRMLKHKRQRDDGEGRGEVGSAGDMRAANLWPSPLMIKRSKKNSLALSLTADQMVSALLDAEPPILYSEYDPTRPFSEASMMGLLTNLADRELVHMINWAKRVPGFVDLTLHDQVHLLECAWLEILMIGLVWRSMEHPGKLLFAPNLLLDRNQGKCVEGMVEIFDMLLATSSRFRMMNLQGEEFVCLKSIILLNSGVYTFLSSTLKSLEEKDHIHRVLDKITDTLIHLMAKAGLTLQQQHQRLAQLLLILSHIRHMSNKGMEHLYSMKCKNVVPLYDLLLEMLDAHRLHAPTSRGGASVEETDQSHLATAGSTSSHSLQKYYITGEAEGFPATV
ERa SRC1 inh = ER-alpha (human) coactivator binding inhibition. 86,000 compounds, 1.7% hits. inhibition, % at 25.6 µM. TR-FRET ER-alpha LBD / SRC-1 peptide, estradiol-bound. AID 629; in the data active = inhibition above about 50%;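 note: 0% = receptor plus peptide control and 100% = peptide only without receptor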
MMP13 inh = blocks human MMP13 activity; P45452; MMP-13 fTHP FRET cleavage, Mca fluorescence; inhibition, % at 4 µM; 65,000 compounds, 0.07% hits;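 active = inhibition above the mean of compound-free control plate wells plus 3 SD, cut at about 14% in these data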;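 note: 0% = DMSO wells and 100% = wells with reference MMP-13 inhibitor after basal subtraction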
ERb SRC1 inh = ER-beta (human) coactivator binding inhibition; Q92731; TR-FRET ER-beta LBD / SRC1-Cy5 peptide binding; receptor agonist-loaded with 1 µM estradiol; inhibition, % at 25.6 µM; 86,000 compounds, 1.3% hits;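 active = compounds whose percent inhibition of the receptor-coactivator binding signal exceeds about 50% in the single-dose screen, limit read from the data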;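 note: 0% = receptor plus peptide wells without compound and 100% = peptide-only wells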
* marks the source's active call; other numbers are inactive results; nt = not tested or not shown; [ ] = dose if it differs, or a comment. Only some compounds are listed: those with a hit (about 3.5% of all), similar ones and a draw of the others.

SMILES	Smad3 FoxH1 inh	MT1-MMP txn act	ERa coact pot	ERa SRC1 inh	MMP13 inh	ERb SRC1 inh
O=C(COc1ccccc1)Nc1nc(-c2ccc(S(=O)(=O)N3CCOCC3)cc2)cs1	12	1	328*[fluorescence artefact?]	19	-14	21
CCOc1ccc(-c2cc(CCCC(=O)NCc3ccco3)no2)cc1	-2	0.5	204*	-43	3	-2
C=CCn1c(SCc2cc(=O)n3ccsc3n2)nc2sc(C)c(C)c2c1=O	-2	1.1	72	57*[fluorescence artefact?]	1	33
COc1cccc(-c2cc(C(=O)NCc3ccc(Cl)cc3)no2)c1	-2	1.1	95	70*[fluorescence artefact?]	-4	20
Nn1c(COc2ccccc2)nnc1SCC(=O)O	7	1.2	252*[fluorescence artefact?]	-2	-1	-3
CCOc1ccc(-c2cc3nc(C4CCN(C(=O)OC(C)(C)C)CC4)c(C(=O)O)cn3n2)cc1	nt	1.1	nt	nt	-42	nt
Fc1ccc(CSc2nnc(Cc3sc(-c4ccccc4)nc3-c3ccccc3)o2)cc1	-5	1.1	274*[fluorescence artefact?]	-20	nt	-9
CCc1nc(SCc2ccccn2)c2c(=O)n(C)c(=O)n(C)c2n1	10	1.1	91	0	2	-1
CC1CCCC(C)N1C(=O)CSc1nnc(-c2c[nH]c3ccccc23)o1 (centres undefined)	16	1.1	94	-7	-11	-19
COc1cc(NC(=O)c2cccs2)c(C(=O)OCC(=O)NCc2ccccc2)cc1OC	-4	1	269*	16	nt	3
Oc1ccccc1-c1nc(N2CCN(Cc3ccccc3)CC2)c2ccccc2n1	-2	1.3	237*[fluorescence artefact?]	-12	-5	-3
O/N=C/c1cn(-c2ccccc2)nc1-c1ccc2c(c1)OCCO2	24	1.4	106	-26	nt	-37
Cc1ccc(NC(=O)CCCC(=O)O)c(Br)c1	2	1	102	3	2	-10
COc1cccc(C2CC(=O)N3CN(c4cccc(Cl)c4C)CSC3=C2C#N)c1OC (centres undefined)	2	1.2	77	-13	-4	6
COc1ccc(NC(=O)Nc2ccc(N(C)C)cc2)cc1	6	1.2	75	28	5	52*[fluorescence artefact?]
O=C(Cn1cnc2sc(-c3ccccc3)cc2c1=O)NCc1ccco1	-7	1	147	66*[fluorescence artefact?]	-2	46
CCS(=O)(=O)Nc1ccc(C(=O)CC2(O)C(=O)Nc3ccccc32)cc1 (centres undefined)	0	1	219*[fluorescence artefact?]	-3	-3	-4
CCCS(=O)(=O)n1nc(-c2ccccc2)cc1N	6	nt	102	3	nt	38
Cc1ccc(N(CC(=O)N2CCOCC2)S(C)(=O)=O)cc1C	4	1.1	132	2	nt	0
COc1ccc2c3c(cccc13)NN=C2C	32	nt	-3	98*[fluorescence artefact?]	3	99*[fluorescence artefact?]
CCOC(=O)c1ccc(NC(=O)Nc2ccc(F)cc2)cc1	-9	1.4	108	-3	nt	12
CCOC(=O)CSc1cc(C)nc(N)n1	4	1.1	121	-10	2	-7
Cc1nn(-c2ccc(F)cc2)c2nc(N)c(C#N)c(-c3cccs3)c12	-4	1.2	243*[fluorescence artefact?]	19	1	34
COC(=O)C(NC(=O)CCc1c(C)nc2ncnn2c1C)C(C)C (centres undefined)	4	1.2	85	-8	nt	66*[fluorescence artefact?]
NC(=O)NC(c1ccccc1)c1ccccc1	12	1	99	-5	nt	-1
SMILES	Smad3 FoxH1 inh	MT1-MMP txn act	ERa coact pot	ERa SRC1 inh	MMP13 inh	ERb SRC1 inh
CCOC(=O)C1C(c2ccc3c(c2)OCO3)NC(=O)NC1(O)C(F)(F)F (centres undefined)	3	1.1	96	-8	5	-11
CCOc1cccc(-c2nnc3sc(-c4cccs4)nn23)c1	-40	1.2	193	13	1	14
CCOC(=O)c1ccc(NC(=O)COc2ccc(-n3cnnn3)cc2)cc1	5	1.2	14	91*[fluorescence artefact?]	7	82*[fluorescence artefact?]
O=C(Nc1cccc(Cl)c1Cl)c1ccncc1	-1	nt	99	54*[fluorescence artefact?]	nt	-4
COc1cc(OC)cc(-n2c3nc4ccccc4nc3c3c(=O)n(CC4CCCO4)cnc32)c1 (centres undefined)	25	1.1	124	57*[fluorescence artefact?]	-4	48
CCC(Sc1nc2ccccc2c(=O)n1CCN1CCOCC1)C(=O)NCc1cccnc1 (centres undefined)	7	1	106	-6	1	-8
COc1ccc(-n2nc(C(=O)Nc3ccc(OC)c(OC)c3)c3c4ccccc4n(C)c3c2=O)cc1	10	1	183	57*	nt	12
CCOC(=O)c1ccc(NC(=O)CCOc2ccccc2)cc1	-1	1.1	659*[fluorescence artefact?]	-1	nt	-3
CCOc1ccc(/C=c2\sc3nc(-c4ccco4)nn3c2=O)cc1OCC	12	1.1	101	55*	3	25
CCCCC1CCC(C(=O)Nc2ccc(S(=O)(=O)Nc3nccs3)cc2)CC1 (centres undefined)	1	1.1	92	-8	nt	-3
COc1ccc(-c2cc(-c3cc(F)ccc3O)[nH]n2)cc1OC	-6	2.3*	76	-3	-4	3
Cc1cc(NC(=O)CSc2nc3c(c(=O)n2-c2ccc(Br)cc2)SCC3)no1	-71	1.1	126	60*[fluorescence artefact?]	2	29
Cc1cccc(NC(=O)Cn2nnc(-c3ccc(CN4CCCC4)cc3)n2)c1C	4	1.1	204*[fluorescence artefact?]	11	2	17
COc1cccc(CN(C)CC(=O)NC(=O)NCc2ccco2)c1	-8	1	103	58*[fluorescence artefact?]	6	39
Cc1csc(NC(=O)Nc2ccc(Cl)cc2)n1	0	1.3	106	9	-2	1
Cn1c(-c2ccc(N)cc2)nc2ccccc21	0	1.1	650*[fluorescence artefact?]	3	-146	-7
Cc1ccc(C(=O)Nc2nc(C(C)(C)C)cs2)s1	-9	1.7	108	-2	nt	-2
N#Cc1c(N)nc(SCC(=O)C23CC4CC(CC(C4)C2)C3)c(C#N)c1-c1ccc(Cl)cc1	17	1	479*[fluorescence artefact?]	34	nt	32
COc1ccc(-c2cc(C(F)(F)F)c3c(=O)n(-c4ccccc4)[nH]c3n2)cc1	6	1.1	74	22	nt	29
Cn1c(=O)c2c(nc(Oc3ccc4c(c3)OCO4)n2Cc2ccc(F)cc2)n(C)c1=O	nt	1.1	nt	nt	-6	nt
Cc1nn(-c2ccccc2)c2sc(C(=O)OCN3C(=O)c4ccccc4C3=O)cc12	-8	1.2	109	60*	0	34
CCc1ccc(S(=O)(=O)Nc2ccc(-c3nc4cccnc4s3)cc2)s1	1	nt	108	-11	nt	-3
Cc1onc(-c2ccccc2Cl)c1C(=O)NCC1CCCO1 (centres undefined)	-4	1	129	15	2	16
Cc1cc(NC(=O)Cc2cccs2)no1	5	1.3	17	97*[fluorescence artefact?]	3	89*[fluorescence artefact?]
Cc1nc2ccccc2nc1N1CCC(C)CC1	6	1.2	94	1	3	25
